The record followed here is PubChem BioAssay (NCI).

Where “and” joins values, the source holds several entries; their conditions need not be identical. Equal entries are not always repeated. About 83,000 compounds went through this panel and 20% of them were active in at least one assay; those are over-represented in the sample as a whole.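 Negative percent growth values reflect cell death: -40 means 40% of the cells present at the start died, and -100 means all died.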 Values without a mark were called inactive. Calls of active or inactive are those of the source.

For this experiment, the system named is SN12C renal. The experiment can be described thus: NCI-60 one-dose screen, 48 h (100 = growth as untreated, 0 = no growth, -100 = all killed). As to conditions: 10 µM. The protocol:
Growth inhibition of the SN12C human tumor cell line is measured as a screen for anti-cancer activity. Cells are grown in 96 well plates and exposed to the test compound for 48 hours. Compounds are tested at a single concentration, which is 10^-5 M for most compounds. The reported endpoint is percent growth (GI% or GIPRCNT), where numbers from 0 - 100% represent growth inhibition, and numbers from -100% - 0 represent cell death. For example, a value of 40 represents 60% growth inhibition. A value of 0 means no net growth occurred over the course of the experiment. A value of -40 indicates 40% of cells at the beginning of the experiment died by the end of the experiment. A value of -100 means all cells are dead at the end of the experiment.
NCI-60 Human Tumor Cell Lines Screen was performed using the standard one-dose NCI protocol, which is described in more detail at https://dtp.cancer.gov/discovery_development/nci-60/default.htm.
Compounds with GIPRCNT values below 10 were considered active. Activity score was based on GIPRCNT using the following formula: […]
Score is 0 for GIPRCNT values of 100 or above, 50 for GIPRCNT values of 0, and 100 for GIPRCNT values of -100.
As for `NC(=O)c1cc([N+](=O)[O-])c(Cl)c([N+](=O)[O-])c1`, the growth was 100%.

With `O=[P+](O)c1ccccc1`, the growth was 104%. With `O=[N+]([O-])c1ccc(N2CCOCC2)c2c1no[n+]2[O-]`, the growth was 16.8%.

Regarding `COC1CC2C=C(C)/C=C/C=C/C(=O)NC(c3ccccc3)C/C=C/CCC(O)CC(=O)C2=C1O` (stereo not given), the growth is -84.9% (active). In the case of `CCOP(=O)(OCC)C(O)c1ccccc1Cl` (stereo not given) it was 106%; in that of `CC[C@@H](C)[C@@H]1NC(=O)C(NC(=O)C(CC(C)C)N(C)C(=O)C2CCCN2C(=O)C(C)O)C(C)OC(=O)C(Cc2ccc(OC)cc2)N(C)C(=O)C2CCCN2C(=O)C(CC(C)C)NC(=O)C(C)C(=O)C(C(C)C)OC(=O)C[C@H]1O` (stereo not given in full), -14.5% (active). As to `CC(C)C1(NC(=O)C2CC3c4cccc5[nH]cc(c45)CC3N(C)C2)OC2(O)C3CCCN3C(=O)C(Cc3ccccc3)N2C1=O` (stereo not given), the growth is 99.4%. In the case of `COC(C(=O)C(O)C(C)O)C1Cc2cc3cc(OC4CC(OC(C)=O)C(OC5CC(O)C(OC)C(C)O5)C(C)O4)cc(O)c3c(O)c2C(=O)C1OC1CC(OC2CC(OC3CC(C)(O)C(OC(=O)C(C)C)C(C)O3)C(O)C(C)O2)C(O)C(C)O1` (stereo not given), the growth is 5.41% (active). For the molecule `COc1cc(/C=C\[N+](=O)[O-])ccc1O`, the growth was 67.3% and 94.1%.

Regarding `Cc1cc(C(C)(C)c2ccc(O)c(C)c2)ccc1O`, the growth is 89.9%. In the case of `COC12C(COC(N)=O)C3=C(C(=O)C(C)=C(N)C3=O)N1CC1C2N1C` (stereo not given), the growth was 46.8%.

Regarding `O=C(CBr)Nc1ccc(Cl)cc1`, the growth was 85.5%. Consider `O=[N+]([O-])c1cc[n+]([O-])c2ccccc12`, for which the growth is -27.5% (active). In the case of `O=c1[nH]c2ccccc2n1C1CCN(CCCC(c2ccc(F)cc2)c2ccc(F)cc2)CC1`, the growth is 40.7% and 58%.

Consider `COc1ccccc1[As]=[As]c1ccccc1OC` (stereo not given), for which the growth is -83.3% (active). With `C#CC1(O)CCC(C(C)(C)C)CC1` (stereo not given), the growth was 104%. For `[Cl][Hg][c]1ccc(Cl)s1`, the growth is 34.1%. `Cc1ccc(C(=O)C2C(c3ccccc3)N2C2CCCCC2)cc1` (stereo not given): the growth is 107% and 100%. With `COS(=O)(=O)c1ccccc1`, the growth was 112%. As for `O=C1CCC(=O)N1SC(Cl)(Cl)Cl`, the growth is 102%. Take `S=C=NCCc1ccccc1`: the growth was 68.4%. In the case of `O=[N+]([O-])c1ccc(N(CCO)CCO)c2c1no[n+]2[O-]` it was -4.84% (active). With `CC1CCC2(OC1)OC1C(O)C3C4CCC5CC(OC6OC(CO)C(OC7OC(CO)C(O)C(OC8OCC(O)C(O)C8O)C7OC7OC(CO)C(O)C(OC8OC(CO)C(O)C(O)C8O)C7O)C(O)C6O)C(O)CC5(C)C4CCC3(C)C1C2C` (stereo not given), the growth was -26.9% (active). As to `C[C@]12CC[C@H]3[C@@H](CCC4=CC(=O)CC[C@@H]43)[C@@H]1CC[C@@H]2OC(=O)N(CCCl)N=O`, the growth is 23.2%.

`COC12c3c(C)cc(O)c4c(=O)occ(c34)C(=O)C1C13COC(=O)c4c(O)cc(C)c(c41)C(=O)C2C3OC(C)=O` (stereo not given): the growth is 102%. Consider `CCOP(=O)(OCC)/C(C#N)=C/c1ccc(Br)cc1`, for which the growth is 98.5%.

Regarding `COC(=O)C1C(O)C(C)C(O)C(C)/C=C\C=C(C)C(=O)Nc2c(C)c(OC(C)=O)c3c(c2O)C(=O)C(C)=C2OCOC(=C23)C(C)=CC(C)(O)C(O)C(C)C1O` (stereo not given), the growth is 94.9%. As for `C[C@@H]1C[C@@H]([C@H](O)CC2CC(=O)NC(=O)C2)C(=O)[C@@H](C)C1`, the growth was -0.0682% (active). With `C/C1=C\[C@H](C)C[C@H](C)OC(=O)C[C@H](c2ccc(O)cc2)NC(=O)[C@@H](Cc2c(Br)[nH]c3ccccc23)N(C)C(=O)[C@H](C)NC(=O)[C@@H](C)C1`, the growth was 14.2%.

Take `N#CCc1ccccc1`: the growth was 99.6%. Turning to `CC12OOC(c3ccccc31)c1c2ccc2ccccc12` (stereo not given), the growth is 94.4%. In the case of `COc1cc(/C=C(/C)[N+](=O)[O-])ccc1O`, the growth was 27.5% and 23.2%.

`Cc1ccc(NC(=O)CBr)cc1`: the growth was 95.7%. Consider `O=C(O)c1cc(Cc2ccc(O)c(C(=O)O)c2)ccc1O` (tested in a mixture with another compound), for which the growth is 87.1%. `NNc1ccccc1`: the growth was 97.3%. On to `O=[N+]([O-])/C=C/c1ccc([N+](=O)[O-])cc1`, for which the growth was 64.4% and 62%.

Regarding `CC(=O)[O][Hg][c]1c(C)c(C)cc(C)c1C`, the growth is -13.8% (active).

As to `O=[N+]([O-])/C=C/c1ccc(Cl)cc1[N+](=O)[O-]`, the growth was 63.2%.

With `CS(=N)(=O)CCC(N)C(=O)O` (stereo not given), the growth is 102%. In the case of `CC(Cc1ccc2c(c1)OCO2)NN` (stereo not given) it was 102%.
